# From PubChem
# IL1B secr inh – qHTS for Inhibitors of Inflammasome Signaling: IL-1-beta AlphaLISA Primary Screen | THP-1 LPS/ATP IL-1B secretion, AlphaLISA, 16 h; active compounds read low | activity change, % at 57.5 µM | 360,000 tested, 4.7% active | AID 743279, 2014; in the data active means activity change below about -50%; inconclusive means mostly about -30% to -49%
#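 THP-1 cells pretreated 1 hr with compounds (up to 57.5 uM final), then stimulated with LPS (250 ng/mL final) plus ATP (1.25 mM final); secreted IL-1B measured by AlphaLISA after 16 hr, decreased signal indicating inhibition.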
# HT1080NT lethal – qHTS for induction of synthetic lethality in tumor cells producing 2HG: qHTS for the HT-1080-NT fibrosarcoma cell line | 360,000 tested, 1.6% active | Potency, µM (top dose mostly 46.1 µM), for the others: at the top dose activity, negative = less viability, hits mostly cytotoxic | HT-1080-NT fibrosarcoma viability, CellTiter-Glo ATP luminescence, 48 h;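 further: NT is the 2HG producing partner of a matched IDH1 knockdown line; potency means the concentration at half of the fitted maximal effect; 0% = DMSO-treated cells and -100% = media-only wells without cells; nearly all actives have a fitted effect of over 55% in size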
#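 HT-1080-NT; 750 cells/well; 5% FBS RPMI; 48 h compound, 37 degrees C; CellTiter-Glo luminescence; curve fitting and curve-class assignment.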
# HT1080 IDH1KD tx – qHTS for induction of synthetic lethality in tumor cells producing 2HG: qHTS for the HT-1080-IDH1KD cell line; HT-1080 IDH1 knockdown viability, ATP luminescence, 48 h; Potency, µM (doses to about 46.1 µM), without a hit: top-dose activity, negative = toxicity, actives largely listed as cytotoxic; 360,000 tested, 2% active; AID 686971, 2013;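 further: potency means the concentration at half of the fitted maximal effect; 0% = DMSO wells and -100% = cell-free medium wells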
#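 % activity derives from luminescence (CellTiter-Glo), normalised to DMSO and no-cell wells. HT-1080-IDH1KD cells, 750/well, had 48 h compound exposure at 37 °C.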
# TDP1 cell CPT – qHTS for Inhibitors of human tyrosyl-DNA phosphodiesterase 1 (TDP1): qHTS in cells in presence of CPT | chicken DT40 Tdp1-/-;hTDP1 cells + 20 nM CPT, ATP luminescence, 48 h | Potency, µM (top dose mostly 46.2 µM), inactives show at the top dose activity change, negative = growth inhibition, actives largely listed as inhibitors | 420,000 tested, 12% active; further: potency means the concentration at half of the fitted maximal effect; nearly all actives have a fitted effect of over 55% in size
#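 Chicken DT40 Tdp1-/- cells complemented with human TDP1, 400 cells/well, exposed to compounds plus 20 nM camptothecin for at least 48 h at 37 C; viability read as ATP content by CellTiter-Glo luminescence.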
# 12-LOX inh – Primary qHTS assay for inhibitors of human arachidonate 12S-lipoxygenase (ALOX12): Round 2. purified 12hLO, xylenol orange hydroperoxide absorbance. Potency, µM (highest dose often 108 µM), without a hit: at the highest dose activity change, negative = inhibition, usual class: inhibitors. 580,000 tested, 1.1% active. AID 1671190, 2021; further: potency means the concentration at half of the fitted maximal effect
# Target sequence (P18054 whole entry, looked up): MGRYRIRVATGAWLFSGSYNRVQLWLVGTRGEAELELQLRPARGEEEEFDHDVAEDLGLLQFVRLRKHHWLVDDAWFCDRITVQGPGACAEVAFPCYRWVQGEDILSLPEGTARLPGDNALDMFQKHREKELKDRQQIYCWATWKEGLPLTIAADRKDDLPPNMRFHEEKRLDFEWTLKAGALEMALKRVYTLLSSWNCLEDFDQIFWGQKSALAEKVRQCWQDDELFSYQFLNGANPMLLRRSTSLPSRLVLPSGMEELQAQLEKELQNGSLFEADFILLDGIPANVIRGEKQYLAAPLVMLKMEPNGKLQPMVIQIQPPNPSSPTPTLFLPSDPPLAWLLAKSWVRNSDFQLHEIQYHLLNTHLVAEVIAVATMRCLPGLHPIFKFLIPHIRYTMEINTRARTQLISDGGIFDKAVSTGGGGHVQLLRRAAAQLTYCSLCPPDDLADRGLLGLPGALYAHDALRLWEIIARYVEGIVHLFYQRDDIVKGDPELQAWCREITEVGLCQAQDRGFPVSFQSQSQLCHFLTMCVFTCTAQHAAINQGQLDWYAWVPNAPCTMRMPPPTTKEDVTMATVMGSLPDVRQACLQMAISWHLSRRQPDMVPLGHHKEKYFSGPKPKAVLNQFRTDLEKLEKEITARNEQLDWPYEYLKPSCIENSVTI
#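 Hydroperoxide product was detected by ferrous iron/xylenol orange as the 573 to 405 nm absorbance ratio. Arachidonic acid at 40 uM (final) was turned over for 30 min at room temperature by 150 nM human 12hLO, pH 7.0 Hepes buffer, after 15 min compound preincubation.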
# DT40 TDP1 no CPT – qHTS for Inhibitors of human tyrosyl-DNA phosphodiesterase 1 (TDP1): qHTS in cells in absence of CPT. DT40 Tdp1-/- hTDP1 cells, no CPT, ATP luminescence, 48 h. Potency, µM (doses to about 46.2 µM), for the others: at the top dose activity change, negative = growth inhibition, usual class: inhibitors. 420,000 tested, 15% active; further: potency means the concentration at half of the fitted maximal effect; nearly all actives have a fitted effect of over 55% in size
#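 Seeded 400 DT40-hTDP1 cells/well (vehicle DMSO, no 20 nM CPT); pinned compounds; ≥48 hr at 37 °C; CellTiter-Glo luminescence as viability measure.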
# * hit, by the source's call; i = inactive; u = inconclusive; x = not tested or not shown; ! = repeats disagree. Many of the other results were omitted from the sample, so hits are more common in it than they were. Unless noted, the call rests on the fitted dose curve; in most records, active means well fitted curve in the direction sought with a large enough effect; inconclusive means small, poorly fitted or top-dose-only effect, or another doubt; inactive means no such curve, though single readings can be large; an effect the other way counts as inactive or inconclusive. Unless noted, on the % scale 0 is the no-effect control and ±100 the full control effect.
SMILES,IL1B secr inh,HT1080NT lethal,HT1080 IDH1KD tx,TDP1 cell CPT,12-LOX inh,DT40 TDP1 no CPT
Cc1ccc(Nc2nc3ccccc3o2)cc1F,35,-26%,-21%,8.2µM*,i,10µM*
CC(C)CCC(=O)N1C[C@@H]2CCCN3CCC[C@@H]([C@H]23)[C@H]1CCCC(=O)N1CCOCC1,x,x,x,x,17%,x
Cc1cc(OCC(=O)Nc2ccncc2)ccc1Br,-14,-10%,-3%,u,468%,23µM*
COc1ccccc1-c1nc(C#N)c(N2CCN(C(=O)c3ccco3)CC2)o1,9,3%,1%,6%,-9%,4%
COc1ccc(/C=C2\SC(=S)N(CCCC(=O)Nc3ccc(O)cc3)C2=O)cc1,-59*,u,u,u,3%,u
CCOc1ccccc1NC(=O)c1ccc2ccccc2c1,10,-1%,2%,8%,8%,u
CCc1nc2c(OCCOc3ccc(F)cc3)cccn2c1N(C)C(=O)c1ccc(C)cc1,-60*,-9%,0%,u,u,15µM*
CC(=O)N1CCc2c(sc3c2c(=O)n(-c2ccc(F)cc2)c(=O)n3Cc2cc(C)ccc2C)C1,x,x,x,4%,0%,-1%
O=C(NCCc1ccccc1)c1ccc(Cn2c(SCc3ccccc3)nc3cccnc32)cc1,x,x,x,u,-11%,u
O=C(NCc1ccc(F)cc1)N1CCCCCC1c1nc(-c2ccncc2)no1 (stereo unspecified),x,x,x,x,14%,x
CCCn1cnnc1CNC(=O)[C@@H](Cc1ccccc1)NC(=O)[C@H]1O[C@@H](n2ccc(=O)[nH]c2=O)[C@H](O)[C@@H]1O,x,x,x,x,-2%,x
Cc1noc([C@@H]2CN(Cc3ccccc3OC(F)(F)F)C[C@H]2CO)n1,x,x,x,x,46%,x
CCC(c1nnnn1-c1ccc2c(c1)OCCO2)N1CCN(c2ccc(F)cc2)CC1 (stereo unspecified),-9,-12%,u,15µM*,x,16µM*
COCCN(C(=O)COC(=O)CCC(=O)c1ccc(C)cc1)c1c(N)n(Cc2ccccc2)c(=O)[nH]c1=O,0,1%,9%,-9%,-1%,-17%
CCCN(CC(=O)Nc1ccccc1OC)C(=O)Cc1ccc2c(c1)CCC2,1,-4%,0%,18µM*,x,u
Clc1ccc(-c2nc(N3CCCC3)c3ccccc3n2)c(Cl)c1,x,x,x,x,-1%,x
Cc1ccc2[nH]c3c(c2c1)CCCC3NC(=O)CCl (stereo unspecified),-100*,1.3µM*,9.2µM*,6.5µM*,x,2.3µM*
CCCCNC(=O)C1(C)CCCCCN1Cc1cc2ccccc2o1 (stereo unspecified),-26,u,u,18µM*,-20%,u
CCCCCCCCCC[n+]1cccc(C(=O)N(CC)CC)c1,-23,-15%,0%,8.2µM*,-9%,2.9µM*
CCOCCCn1c(=NC(C)=O)c(C#N)cc2c(=O)n3cccc(C)c3nc21,x,-1%,3%,8%,30%,u
CCCOC(=O)CSc1nc(N)c(C#N)c(-c2ccco2)c1C#N,-88*,13%,10%,5%,-4%,-27%
